Screening data (PubChem)
Rab9 prom act: qHTS Assay for Rab9 Promoter Activators | Potency, µM (series often up to 9.22 µM), for the others: at the highest dose activation, negative = inhibition, most hits filed as activators | Huh7 Rab9 promoter-luciferase reporter, luminescence, 24 h | 320,000 tested, 2.8% active; note: % of control where 0% means no effect; nearly all actives have a fitted effect of over 60% in size
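Steps: seed 1500 Huh7 Rab9-luc cells per well, rest 2 h at 37 °C; add compound in DMSO; incubate 24 h; add luciferase reagent, 10 min ambient; read luminescence.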
SMN2 splice enh: qHTS Assay for Enhancers of SMN2 Splice Variant Expression. HEK293 SMN2-luciferase splicing reporter, luminescence, 30-36 h. Potency, µM (titrated, usually from 46.1 µM), for the others: at the highest dose activity change, positive = activation, hits mostly activators. 210,000 tested, 2.8% active. AID 1458, 2008; note: % of control where 0% means no effect; nearly all actives have a fitted effect of over 55% in size
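HEK293 cells carry an SMN2 […]–luciferase reporter in which exon 7 inclusion puts luciferase in frame. Cells were plated 10-12 h before compound addition, then incubated 30-36 h at 37C. ONE-Glo luminescence was read; sodium butyrate at 4.5 mM final served as control.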
KinaseGlo FLuc: Counterscreen for Luciferase (Kinase-Glo TM) Inhibition | Luciferin 4-monooxygenase (Photuris pensylvanica), Q27757 | Kinase-Glo luciferase, ATP luminescence, 8 min | Potency, µM (top dose mostly 38.3 µM), without a hit: at the highest dose activity change, negative = inhibition, usual class: inhibitors | 200,000 tested, 0.28% active | AID 1379, 2008; note: % is set by controls: 0 for no effect and ±100 for the full control effect; nearly all actives have a fitted effect of over 60% in size
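Inhibition of Kinase-Glo luciferase light generation was assessed at 10 uM ATP in pH 7.2 imidazole buffer, with luminescence measured after eight minutes at ambient temperature.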
FLuc modulator: qHTS profiling assay for firefly luciferase inhibitor/activator using purifed enzyme and Km concentrations of substrates (counterscreen for miR-21 project). Luciferin 4-monooxygenase (Photinus pyralis), P08659. purified FLuc, Km substrates, luminescence inhibition. Potency, µM (top dose mostly 57.5 µM), for inactives: top-dose activity change, negative = inhibition, actives largely listed as inhibitors. 360,000 tested, 6.9% active. AID 588342, 2011;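 note: plate controls were vehicle for no effect and reference inhibitor for full effect; nearly all actives have a fitted effect of over 55% in size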
Target sequence (P08659 whole entry, looked up): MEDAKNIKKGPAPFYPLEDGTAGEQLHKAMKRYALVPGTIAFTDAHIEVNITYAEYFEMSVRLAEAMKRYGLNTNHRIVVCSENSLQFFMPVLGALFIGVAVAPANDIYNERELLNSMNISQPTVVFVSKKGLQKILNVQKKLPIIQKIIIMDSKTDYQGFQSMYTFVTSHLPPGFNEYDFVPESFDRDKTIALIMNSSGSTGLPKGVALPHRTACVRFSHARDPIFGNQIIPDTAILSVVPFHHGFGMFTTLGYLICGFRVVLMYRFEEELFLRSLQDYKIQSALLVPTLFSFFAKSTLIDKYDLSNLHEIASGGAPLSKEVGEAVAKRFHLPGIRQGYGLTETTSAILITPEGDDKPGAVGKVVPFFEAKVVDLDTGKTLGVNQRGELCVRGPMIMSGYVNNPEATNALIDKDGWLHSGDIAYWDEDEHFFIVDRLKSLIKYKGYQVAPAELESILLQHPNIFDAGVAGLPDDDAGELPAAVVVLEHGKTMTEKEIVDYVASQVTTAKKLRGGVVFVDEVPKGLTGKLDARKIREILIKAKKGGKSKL
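Purified P. pyralis luciferase, 10 nM final, with Km-level 10 uM D-luciferin and 10 uM ATP in 50 mM Tris acetate pH 7.5, 10 mM Mg acetate, 0.01% Tween-20, 0.05% BSA; 6-point qHTS titration about 60 µM downward; luminescence read.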
NPC1 promoter act: qHTS Assay for NPC1 Promoter Activators; 320,000 tested, 2.4% active; Huh7 NPC1 promoter luciferase reporter, 24 h; Potency, µM (highest dose often 9.22 µM), inactives show at the top dose activation, most hits filed as activators; AID 485313, 2010; note: % of control where 0% means no effect; nearly all actives have a fitted effect of over 60% in size
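In 1536-well qHTS, Huh7 cells harboring an NPC1 promoter–luciferase construct received compound for 24 h; activation was quantified by luminescence following luciferase reagent addition.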
Active calls of the source: *; [ ] = another dose, or the depositor's remark. In the library only some 7.3% were active in any assay of this set; here they are far more common. Calls come from the whole dose curve; as a rule, active = well fitted curve in the direction sought with a large enough effect; inconclusive = small, poorly fitted or top-dose-only effect, or another doubt; inactive = no such curve, though single readings can be large; an effect the other way counts as inactive or inconclusive. Potency is the fitted concentration of half-maximal effect.

Screening CCCOc1cc(N(CC)CC)ccc1/C=C(/C#N)c1nc2ccc(C)cc2[nH]1 returned Rab9 prom act 0%, FLuc modulator -9% and NPC1 promoter act -10%.
`COc1ccc(OC)c(NC(=O)CCc2c(C)nc3c(c(C)nn3C(C)(C)C)c2C)c1` gave SMN2 splice enh 4% and FLuc modulator -3%.
Screening O=C(CCl)Nc1ccc(-c2ccccc2)cc1 returned Rab9 prom act -47%, SMN2 splice enh -61%, KinaseGlo FLuc 2%, FLuc modulator -6% and NPC1 promoter act -46%.
For Cc1ccc(NC(=O)Nc2cccs2)c(Cl)c1 the results were SMN2 splice enh 6%, KinaseGlo FLuc -4% and FLuc modulator 8.5µM*.
Cc1csc(NC(=O)c2cc3c(s2)CCC3)n1 was read as Rab9 prom act inconclusive, SMN2 splice enh 0.79µM*, KinaseGlo FLuc inconclusive, FLuc modulator 0.85µM* and NPC1 promoter act 0.63µM*.
Screening Cc1ccc(-n2cnc3cc(C(=O)NCCC4=CCCCC4)ccc32)c(C)c1 returned FLuc modulator -13%.
For COc1ccc(N2C(=O)C(Cl)=C(NCc3ccccc3)C2=O)cc1 the results were Rab9 prom act 6%, SMN2 splice enh 0%, KinaseGlo FLuc -3%, FLuc modulator 21µM* and NPC1 promoter act -1%.
For COc1ccc(-c2cnnc(N/N=C/c3ccc(O)c(OC)c3)n2)cc1 the results were Rab9 prom act -4%, SMN2 splice enh 13µM*, KinaseGlo FLuc -14%, FLuc modulator 1.2µM* and NPC1 promoter act -19%.
Screening Cc1cccc(-c2noc(-c3c(C)noc3C)n2)c1 returned Rab9 prom act 3.2µM*, FLuc modulator inconclusive and NPC1 promoter act 1.6µM*.
COc1cc(NC(=O)C(CC(C)C)NS(=O)(=O)c2ccc3c(c2)CCN3C(C)=O)cc(OC)c1 (centres undefined) was read as SMN2 splice enh 9% and FLuc modulator 1%.
`CSc1nc2sc3c(c2c(=S)[nH]1)CC(C)(C)OC3` gave Rab9 prom act 17%, FLuc modulator 19µM* and NPC1 promoter act 2%.
Fc1cccc(NCc2cccn2-c2nnc(N3CCOCC3)s2)c1 was read as FLuc modulator -3%.
`CCCCNc1c(-c2ccc(SC(C)CC)c(OC)c2)nc2ccc(C)cn12` (centres undefined) gave Rab9 prom act -1%, FLuc modulator 8.5µM* and NPC1 promoter act 0%.
Screening O=C(Cn1nc(C(F)(F)F)c2c1CCCC2)Nc1cccc(Cl)c1 returned FLuc modulator -17%.
CCCOc1ccc(Oc2nc(NC)nc(N3CCOCC3)n2)nn1 was read as SMN2 splice enh 12% and FLuc modulator -6%.
For O=C(Nc1ccccc1)c1cccc(S(=O)(=O)Nc2cccc(F)c2)c1 the results were FLuc modulator -16%.
Screening CCC(=O)Nc1ccc2c(c1)nc(CCNC(=O)c1ccco1)n2C returned Rab9 prom act -5%, FLuc modulator -1% and NPC1 promoter act 1%.
O=C(N/N=C/c1coc2ccccc2c1=O)c1ccccc1 was read as Rab9 prom act -6%, SMN2 splice enh -4%, KinaseGlo FLuc -6%, FLuc modulator 17µM* and NPC1 promoter act -3%.
For S=C(c1ccc(-c2ccc(Br)cc2)o1)N1CCOCC1 the results were Rab9 prom act 2µM*, FLuc modulator 3µM* and NPC1 promoter act 3.5µM*.
Screening N#CCC(=O)Nc1nc(-c2ccc3c(c2)OCCO3)cs1 returned Rab9 prom act 3.5µM*, SMN2 splice enh 13µM*, KinaseGlo FLuc 5%, FLuc modulator 7.6µM* and NPC1 promoter act inconclusive.
Cc1cc(C)cc(C(=O)NCCCc2ccccc2)c1 was read as Rab9 prom act -1%[1.84 µM], SMN2 splice enh -2%, KinaseGlo FLuc -5%, FLuc modulator -12% and NPC1 promoter act -1%.
C/C(=N\NC(=O)c1ccn(C)n1)c1cccc(NC(=O)c2ccncc2)c1 was read as Rab9 prom act -5%, SMN2 splice enh -5%, KinaseGlo FLuc 1%, FLuc modulator 15µM* and NPC1 promoter act 0%.
Screening CCOc1ccc(-c2nc(-c3ccncc3)no2)cc1OCC returned Rab9 prom act 13%, SMN2 splice enh 5%, KinaseGlo FLuc 5%, FLuc modulator -14% and NPC1 promoter act 8%.
COc1cc(OC)cc(C(=O)Nc2ccc3nc4n(c(=O)c3c2)CCCC4)c1 was read as Rab9 prom act inconclusive, FLuc modulator inconclusive and NPC1 promoter act 2.8µM*.
For COC(=O)c1sc(NC(=O)c2ccc(Cn3cc(Cl)cn3)o2)c(C#N)c1C the results were Rab9 prom act -1%, SMN2 splice enh -14%, KinaseGlo FLuc 1%, FLuc modulator 21µM* and NPC1 promoter act 1%.
Screening CCOc1ccc(N2CC(NC(=O)CCc3ccccc3)CC2=O)cc1 (centres undefined) returned FLuc modulator -4%.
COc1ccc2ccc(=O)oc2c1 was read as Rab9 prom act -17%, SMN2 splice enh -6%, KinaseGlo FLuc -5%, FLuc modulator -13% and NPC1 promoter act 0%.
Cc1ccc(Cl)cc1Nc1nc(-c2cccnc2)cs1 was read as Rab9 prom act 17%, FLuc modulator inconclusive and NPC1 promoter act 3%.
`COc1cc2c(cc1OC)-c1cc(Nc3ccc(F)cc3)nc(=O)n1CC2` gave Rab9 prom act -1%, FLuc modulator -12% and NPC1 promoter act -1%.
CCOC(=O)c1noc2ncnc(N(CCC(=O)OC)c3ccccc3)c12 was read as FLuc modulator -14%.
Nc1nc(-c2ccc(-c3ccccc3)cc2)cs1 was read as Rab9 prom act 0.4µM*, SMN2 splice enh 0.5µM*, KinaseGlo FLuc -17%, FLuc modulator 2.4µM* and NPC1 promoter act 0.79µM*.
CCOc1ccc(CCNC(=O)c2cc3sc(Cl)cc3n2C)cc1OCC was read as Rab9 prom act 0%, SMN2 splice enh -23%, KinaseGlo FLuc -3%, FLuc modulator 1% and NPC1 promoter act -5%.
For O=C(Nc1cc(-c2ccccc2)[nH]n1)c1ccccc1 the results were Rab9 prom act 0.63µM*, FLuc modulator 4.8µM* and NPC1 promoter act 0.56µM*.
CCOC(=O)c1ccc2c(c1)sc(=NC(=O)c1ccco1)n2CCOC was read as Rab9 prom act -6%, SMN2 splice enh 17%, KinaseGlo FLuc 6%, FLuc modulator 0% and NPC1 promoter act -3%.
For Cc1ccc(/C=C/C(=O)OCC(=O)Nc2cccc(S(=O)(=O)N(C)C)c2)o1 the results were Rab9 prom act -2%, SMN2 splice enh 6%, KinaseGlo FLuc 0%, FLuc modulator 21µM* and NPC1 promoter act 2%.
